PMC7862700, “An all-to-all approach to the identification of sequence-specific readers for epigenetic DNA modifications on cytosine”

How the values were obtained:
Assay in all cases: DAPPL (digital affinity profiling via proximity ligation, sequencing); 10 mM Tris-HCl pH 7.5, 50 mM NaCl, 1 mM DTT, 4% glycerol, room temperature, 30 min; GST-TFs on glutathione beads, 16-mer random dsDNA library, 0.1% formaldehyde crosslink after washing; high values mean tight binding
Settings in all cases: protein: recombinant; tags: N-terminal GST; dsDNA, one strand shown
FLI1 = biological target: T1, FLI1 (Homo sapiens, UniProt Q01543 1-452)
T1 sequence: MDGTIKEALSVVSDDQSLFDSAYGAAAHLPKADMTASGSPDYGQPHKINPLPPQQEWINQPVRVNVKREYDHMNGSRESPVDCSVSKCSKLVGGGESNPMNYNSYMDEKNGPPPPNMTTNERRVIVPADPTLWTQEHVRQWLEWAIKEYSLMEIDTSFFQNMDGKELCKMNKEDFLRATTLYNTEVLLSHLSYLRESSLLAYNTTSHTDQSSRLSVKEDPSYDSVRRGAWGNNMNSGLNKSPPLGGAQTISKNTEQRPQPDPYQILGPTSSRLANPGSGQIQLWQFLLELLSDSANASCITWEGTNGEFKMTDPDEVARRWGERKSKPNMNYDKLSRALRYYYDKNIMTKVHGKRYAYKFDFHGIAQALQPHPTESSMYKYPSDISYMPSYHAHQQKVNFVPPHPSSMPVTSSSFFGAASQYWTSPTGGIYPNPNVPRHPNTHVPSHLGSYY
How it was run: (§1)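 Binding signal is each hexamer's read frequency for a factor divided by its frequency in the tag-only sample. The factors were GST-fused human transcription factors from yeast, captured on glutathione beads, DNA-barcoded and pooled with that sample. Pools were incubated with 200 nmole of a random double-stranded 16-mer DNA library in Tris/NaCl/DTT/glycerol buffer at room temperature for 30 min, then washed, crosslinked with 0.1% formaldehyde, proximity-ligated with BsaI/T4 ligase (1 h, 37 °C), PCR-amplified and sequenced on an Illumina NextSeq500.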

ELK1 = biological target: T2, ELK1 (Homo sapiens, UniProt P19419 1-428)
T2 sequence: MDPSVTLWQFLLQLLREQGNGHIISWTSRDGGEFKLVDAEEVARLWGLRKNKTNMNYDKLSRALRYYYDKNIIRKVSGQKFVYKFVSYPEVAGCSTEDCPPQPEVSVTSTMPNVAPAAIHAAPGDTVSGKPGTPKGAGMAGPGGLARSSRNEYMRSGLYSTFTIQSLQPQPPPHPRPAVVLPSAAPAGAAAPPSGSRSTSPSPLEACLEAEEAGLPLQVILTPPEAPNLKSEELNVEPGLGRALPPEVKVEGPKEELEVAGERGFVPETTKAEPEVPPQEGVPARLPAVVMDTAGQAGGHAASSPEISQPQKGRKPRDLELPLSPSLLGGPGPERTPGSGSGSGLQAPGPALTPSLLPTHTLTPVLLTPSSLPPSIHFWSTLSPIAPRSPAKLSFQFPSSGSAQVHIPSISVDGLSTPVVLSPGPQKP
How it was run: as §1

GABPA = biological target: T3, GABPA (Homo sapiens, UniProt Q06546 1-454)
T3 sequence: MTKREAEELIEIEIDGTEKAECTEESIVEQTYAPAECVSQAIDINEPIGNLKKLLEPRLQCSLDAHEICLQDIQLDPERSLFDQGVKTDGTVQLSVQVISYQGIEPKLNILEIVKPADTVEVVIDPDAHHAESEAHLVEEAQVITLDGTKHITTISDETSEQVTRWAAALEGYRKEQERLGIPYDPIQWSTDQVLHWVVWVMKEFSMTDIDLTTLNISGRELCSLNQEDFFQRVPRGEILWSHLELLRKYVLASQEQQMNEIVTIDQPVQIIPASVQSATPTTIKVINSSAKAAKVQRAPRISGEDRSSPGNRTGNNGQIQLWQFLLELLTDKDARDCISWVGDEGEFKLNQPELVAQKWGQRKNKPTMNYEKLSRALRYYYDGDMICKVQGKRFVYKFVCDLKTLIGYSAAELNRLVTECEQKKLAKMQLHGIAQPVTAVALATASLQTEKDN
How it was run: as §1

ERG = biological target: T4, ERG (Homo sapiens, UniProt P11308 1-479)
T4 sequence: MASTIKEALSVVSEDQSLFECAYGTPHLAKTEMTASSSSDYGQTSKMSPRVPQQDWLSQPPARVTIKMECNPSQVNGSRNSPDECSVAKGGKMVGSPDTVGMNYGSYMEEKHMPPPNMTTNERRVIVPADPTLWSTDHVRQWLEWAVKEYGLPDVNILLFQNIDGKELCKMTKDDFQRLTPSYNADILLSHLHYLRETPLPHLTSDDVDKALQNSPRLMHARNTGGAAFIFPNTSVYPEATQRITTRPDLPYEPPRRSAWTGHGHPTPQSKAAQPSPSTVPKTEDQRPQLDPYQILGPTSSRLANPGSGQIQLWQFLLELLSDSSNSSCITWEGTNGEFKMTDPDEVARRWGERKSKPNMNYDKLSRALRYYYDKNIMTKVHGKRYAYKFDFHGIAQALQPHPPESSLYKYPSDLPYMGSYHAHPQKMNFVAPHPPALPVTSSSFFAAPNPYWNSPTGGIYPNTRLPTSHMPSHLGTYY
How it was run: as §1

ELF1 = ELF1 (Homo sapiens, UniProt P32519 1-619)
How it was run: as §1

EHF = biological target: T5, EHF (Homo sapiens, UniProt Q9NZC4 1-300)
T5 sequence: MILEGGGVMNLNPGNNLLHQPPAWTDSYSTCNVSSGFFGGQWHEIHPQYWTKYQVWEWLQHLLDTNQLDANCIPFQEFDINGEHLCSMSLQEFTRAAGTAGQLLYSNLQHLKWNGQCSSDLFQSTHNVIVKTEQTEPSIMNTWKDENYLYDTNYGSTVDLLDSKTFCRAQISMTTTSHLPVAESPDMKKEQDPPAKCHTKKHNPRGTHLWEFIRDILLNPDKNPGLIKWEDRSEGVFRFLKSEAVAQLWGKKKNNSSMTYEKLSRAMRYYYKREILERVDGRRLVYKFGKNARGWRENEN
How it was run: as §1

SPI1 = SPI1 (Homo sapiens, UniProt P17947 1-270)
How it was run: as §1

SPIB = SPIB (Homo sapiens, UniProt Q01892 1-262)
How it was run: as §1

ELK3 = biological target: T6, ELK3 (Homo sapiens, UniProt P41970 1-407)
T6 sequence: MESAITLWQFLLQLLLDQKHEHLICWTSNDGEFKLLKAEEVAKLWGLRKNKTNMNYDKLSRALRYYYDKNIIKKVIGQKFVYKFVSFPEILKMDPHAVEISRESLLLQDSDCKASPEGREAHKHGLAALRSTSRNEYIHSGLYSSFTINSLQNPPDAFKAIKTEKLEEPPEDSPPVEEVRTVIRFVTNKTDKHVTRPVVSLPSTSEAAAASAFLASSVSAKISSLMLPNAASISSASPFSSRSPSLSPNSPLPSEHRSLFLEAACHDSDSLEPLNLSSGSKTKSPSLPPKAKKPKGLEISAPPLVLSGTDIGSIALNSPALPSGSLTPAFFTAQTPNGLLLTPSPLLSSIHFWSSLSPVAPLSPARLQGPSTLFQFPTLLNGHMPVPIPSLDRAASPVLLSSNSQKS
How it was run: as §1

SPIB, sequence (Q01892 whole entry): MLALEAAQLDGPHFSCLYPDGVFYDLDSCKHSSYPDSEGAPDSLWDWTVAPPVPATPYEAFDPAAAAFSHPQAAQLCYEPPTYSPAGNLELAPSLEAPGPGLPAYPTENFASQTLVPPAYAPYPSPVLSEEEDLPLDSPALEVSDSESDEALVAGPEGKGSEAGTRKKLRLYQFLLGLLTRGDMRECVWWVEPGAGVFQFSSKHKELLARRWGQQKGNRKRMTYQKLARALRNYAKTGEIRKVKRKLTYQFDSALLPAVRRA
ELF1, sequence (P32519 whole entry): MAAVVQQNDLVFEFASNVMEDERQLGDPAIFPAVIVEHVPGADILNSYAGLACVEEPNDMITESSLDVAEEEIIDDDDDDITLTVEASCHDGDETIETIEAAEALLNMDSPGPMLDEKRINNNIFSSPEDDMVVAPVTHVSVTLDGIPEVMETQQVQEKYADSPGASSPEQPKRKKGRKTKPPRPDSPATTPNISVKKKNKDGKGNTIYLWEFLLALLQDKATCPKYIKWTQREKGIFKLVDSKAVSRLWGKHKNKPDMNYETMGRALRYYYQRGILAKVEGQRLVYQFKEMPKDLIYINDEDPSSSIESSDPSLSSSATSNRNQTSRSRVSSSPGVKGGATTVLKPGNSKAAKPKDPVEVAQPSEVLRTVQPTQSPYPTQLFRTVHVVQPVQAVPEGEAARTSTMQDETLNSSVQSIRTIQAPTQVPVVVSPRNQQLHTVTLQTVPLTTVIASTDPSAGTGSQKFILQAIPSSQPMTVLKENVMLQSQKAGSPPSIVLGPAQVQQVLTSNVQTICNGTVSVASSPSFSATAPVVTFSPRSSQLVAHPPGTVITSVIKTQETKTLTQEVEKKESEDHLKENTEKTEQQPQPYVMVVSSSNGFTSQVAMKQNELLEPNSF

Sequence	binding signal (FLI1)	binding signal (ELK1)	binding signal (GABPA)	binding signal (ERG)	binding signal (ELF1)	binding signal (EHF)	binding signal (SPI1)	binding signal (SPIB)	binding signal (ELK3)
CTCAAA	1.2 fold enrichment (6-mer frequency, TF over GST control)	1.14 fold enrichment (6-mer frequency, TF over GST control)	1.16 fold enrichment (6-mer frequency, TF over GST control)	1.13 fold enrichment (6-mer frequency, TF over GST control)	1.25 fold enrichment (6-mer frequency, TF over GST control)	1.11 fold enrichment (6-mer frequency, TF over GST control)	1.29 fold enrichment (6-mer frequency, TF over GST control)	1.23 fold enrichment (6-mer frequency, TF over GST control)	1.15 fold enrichment (6-mer frequency, TF over GST control)
TGGGCT	1.38 fold enrichment (6-mer frequency, TF over GST control)	1.33 fold enrichment (6-mer frequency, TF over GST control)	1.48 fold enrichment (6-mer frequency, TF over GST control)	1.34 fold enrichment (6-mer frequency, TF over GST control)	1.48 fold enrichment (6-mer frequency, TF over GST control)	1.44 fold enrichment (6-mer frequency, TF over GST control)	1.43 fold enrichment (6-mer frequency, TF over GST control)	1.38 fold enrichment (6-mer frequency, TF over GST control)	1.49 fold enrichment (6-mer frequency, TF over GST control)
CGACTA	1.24 fold enrichment (6-mer frequency, TF over GST control)	1.31 fold enrichment (6-mer frequency, TF over GST control)	1.5 fold enrichment (6-mer frequency, TF over GST control)	1.28 fold enrichment (6-mer frequency, TF over GST control)	1.31 fold enrichment (6-mer frequency, TF over GST control)	1.31 fold enrichment (6-mer frequency, TF over GST control)	1.29 fold enrichment (6-mer frequency, TF over GST control)	1.32 fold enrichment (6-mer frequency, TF over GST control)	1.3 fold enrichment (6-mer frequency, TF over GST control)
CGTATC	1.2 fold enrichment (6-mer frequency, TF over GST control)	1.3 fold enrichment (6-mer frequency, TF over GST control)	1.29 fold enrichment (6-mer frequency, TF over GST control)	1.28 fold enrichment (6-mer frequency, TF over GST control)	1.23 fold enrichment (6-mer frequency, TF over GST control)	1.25 fold enrichment (6-mer frequency, TF over GST control)	1.11 fold enrichment (6-mer frequency, TF over GST control)	1.2 fold enrichment (6-mer frequency, TF over GST control)	1.21 fold enrichment (6-mer frequency, TF over GST control)
